We go through 15 compounds from PubChem BioAssay (Tox21).

For assay [1], the target named is Thyrotropin receptor (Homo sapiens) (UniProt P16473). The assay can be described thus: qHTS assay to identify small molecule agonists of the thyroid stimulating hormone receptor (TSHR) signaling pathway (AID 1224843; calls by dose curve; also: nearly all actives have a fitted effect of over 45% in size). Put shortly: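 Steps: seed 800 TSHR-HEK293 cells per well; add test compound and hold 30 min at ambient temperature; dispense cAMP-d2 then anti-cAMP cryptate; incubate 1 h at ambient; measure fluorescence intensity.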
Sequence of Thyrotropin receptor (Homo sapiens) (P16473 whole entry, looked up): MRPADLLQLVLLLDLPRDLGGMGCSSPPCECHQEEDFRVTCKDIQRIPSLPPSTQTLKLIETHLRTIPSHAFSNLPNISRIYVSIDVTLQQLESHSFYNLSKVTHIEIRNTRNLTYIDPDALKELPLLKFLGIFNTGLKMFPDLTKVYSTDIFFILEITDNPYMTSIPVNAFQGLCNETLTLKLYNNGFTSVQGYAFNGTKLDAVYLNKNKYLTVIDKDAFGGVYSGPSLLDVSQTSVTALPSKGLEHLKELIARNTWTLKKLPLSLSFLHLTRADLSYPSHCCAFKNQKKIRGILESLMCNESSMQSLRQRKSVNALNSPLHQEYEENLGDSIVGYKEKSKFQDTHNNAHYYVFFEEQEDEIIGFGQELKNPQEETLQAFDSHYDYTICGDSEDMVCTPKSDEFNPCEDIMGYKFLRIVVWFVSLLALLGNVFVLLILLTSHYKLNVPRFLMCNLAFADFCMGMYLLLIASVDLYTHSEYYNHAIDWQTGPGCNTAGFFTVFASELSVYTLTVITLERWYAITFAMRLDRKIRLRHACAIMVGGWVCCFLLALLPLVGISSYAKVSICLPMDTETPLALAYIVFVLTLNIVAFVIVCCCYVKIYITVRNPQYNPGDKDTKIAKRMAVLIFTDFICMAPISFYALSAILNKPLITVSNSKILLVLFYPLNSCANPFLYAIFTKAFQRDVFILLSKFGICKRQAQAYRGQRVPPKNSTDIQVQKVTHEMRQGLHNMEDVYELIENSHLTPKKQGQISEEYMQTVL

Assay [2] can be described thus: qHTS assay to identify small molecule agonists of the hypoxia (HIF-1) signaling pathway - cell viability counter screen (AID 1224844; calls by dose curve; also: nearly all actives have a fitted effect of over 50% in size). Put shortly: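 Multiplexed with the HRE beta-lactamase assay, this viability read used CellTiter-Glo luminescence (30 min, RT) on HRE-bla ME-180 cells treated 17 hrs with compounds in 0.5% dialyzed FBS medium.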
Assay [3] can be described thus: qHTS assay to identify small molecule agonists of the hypoxia (HIF-1) signaling pathway (AID 1224846; active = well fitted activation curve with a large enough effect in the signal ratio in the repeat runs, not every such curve was filed as active; the % refers to the signal ratio). Put shortly:
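Hypoxia-pathway activation was scored as increased beta-lactamase from an HRE-controlled reporter in ME-180 cells; plated at 2,000 cells per well with 0.5% dialyzed FBS, they were exposed 17 hrs to compounds and then given CCF4-AM.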

Assay [4] is described as follows: qHTS RealTime-Glo MT Cell Viability Assay in HepG2 cells - 24 hour (AID 1224867). Also: nearly all actives have a fitted effect of over 50% in size. Put shortly: (§1)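 qHTS, HepG2, 600 cells/well, RealTime-Glo (NanoLuc + prosubstrate) added with cells; 5 h preincubation; DMSO compound addition; 37 C; luminescence at 0/8/16/24/32/40 h.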
The nature of assay [5]: qHTS RealTime-Glo MT Cell Viability Assay in HEK293 cells - 32 hour (AID 1224868). Also: nearly all actives have a fitted effect of over 50% in size. Also: potency is read from the fitted curve at half-maximal effect. Put shortly:
(§2)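 Assay medium contained NanoLuc luciferase plus cell-permeant prosubstrate, added with HEK293 cells at 600 cells/well. After 5 h at 37 C/5% CO2 compounds were added; plates stayed at 37 C for 40 h with serial luminescence reads.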

Assay [6] in a line: A CellTox Green Cytotoxicity Assay to monitor cytotoxicity in HEK293 cells - 0 hour (AID 1224869). Also: nearly all actives have a fitted effect of over 50% in size. Put shortly:
(§3)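 Seeding of HEK293 cells together with cytotoxicity dye preceded a 5 h incubation at 37 C/5% CO2. Test compounds in DMSO were then added and fluorescence monitored across 40 h.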

A short description of assay [7]: qHTS RealTime-Glo MT Cell Viability Assay in HepG2 cells - 40 hour (AID 1224870). Also: nearly all actives have a fitted effect of over 50% in size. Put shortly:
(§4)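 HepG2 cells (600/well) mixed with RealTime-Glo MT reagent, settled 5 h at 37 C/5% CO2 before compound addition. Nonlytic NanoLuc luminescence from viable-cell prosubstrate reduction read repeatedly during 40 h treatment at 37 C.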

Assay [8] is described as follows: A CellTox Green Cytotoxicity Assay to monitor cytotoxicity in HEK293 cells - 40 hour (AID 1224871). Also: nearly all actives have a fitted effect of over 45% in size. Put shortly: as §3
A short description of assay [9]: qHTS RealTime-Glo MT Cell Viability Assay in HEK293 cells - 16 hour (AID 1224872). Also: nearly all actives have a fitted effect of over 50% in size. Also: potency is read from the fitted curve at half-maximal effect. Put shortly:
as §2

The nature of assay [10]: qHTS RealTime-Glo MT Cell Viability Assay in HepG2 cells - 8 hour (AID 1224873). Also: nearly all actives have a fitted effect of over 55% in size. Put shortly: as §4
The nature of assay [11]: qHTS RealTime-Glo MT Cell Viability Assay in HEK293 cells - 40 hour (AID 1224874). Also: nearly all actives have a fitted effect of over 50% in size. Also: potency is read from the fitted curve at half-maximal effect. Particulars: RealTime-Glo luminescence; max response: hits give low values. Put shortly: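 Tox21 screen in HEK293 using RealTime-Glo MT chemistry, with cells and reagent co-dispensed. Luminescence proportional to viable cell number was captured at intervals during 40 h compound exposure at 37 C.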

The nature of assay [12]: A CellTox Green Cytotoxicity Assay to monitor cytotoxicity in HEK293 cells - 24 hour (AID 1224875). Also: nearly all actives have a fitted effect of over 45% in size. Put shortly:
as §3

Assay [13] in a line: A CellTox Green Cytotoxicity Assay to monitor cytotoxicity in HepG2 cells - 16 hour (AID 1224876). Also: nearly all actives have a fitted effect of over 45% in size. Put shortly:
(§5)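 Nonlytic assay: viable cells exclude the dye, so fluorescence scales with cell death. HepG2 at 600 cells/well, compounds added after 5 h, signal read across 40 h.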

Assay [14] in a line: qHTS RealTime-Glo MT Cell Viability Assay in HepG2 cells - 32 hour (AID 1224877). Also: nearly all actives have a fitted effect of over 55% in size. Put shortly:
as §1

Assay [15] can be described thus: A CellTox Green Cytotoxicity Assay to monitor cytotoxicity in HepG2 cells - 40 hour (AID 1224879). Also: nearly all actives have a fitted effect of over 40% in size. Put shortly: as §5
Assay [16] is described as follows: qHTS assay to identify small molecule agonists of H2AX - cell viability counter screen (AID 1224847; calls by dose curve; also: top concentration of the series differs between compounds; nearly all actives have a fitted effect of over 30% in size). Put shortly: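 Cytotoxicity counter screen in wild-type CHO-K1 cells: a 3 hr compound treatment at 37C across 15 concentrations, followed by CellTiter-Glo luminescence to gauge viable cells.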
Assay [17] in a line: qHTS assay to identify small molecule agonists of the estrogen related receptor (ERR) signaling pathway from Tox21 library (AID 1224849; calls by dose curve; also: nearly all actives have a fitted effect of over 15% in size). The conditions noted are these: ERR reporter cell line, ONE-Glo luciferase, 18 h; at 92.4 µM (top of the series) unless noted. Put shortly: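 Six hours post-seeding at 37 C/5% CO2, ERR cells receive DMSO-solubilised compounds; after 18 h at 37 C, ONE-Glo reagent is applied and luminescence recorded.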

Assay [18] in a line: A CellTox Green Cytotoxicity Assay to monitor cytotoxicity in HepG2 cells - 24 hour (AID 1224878). Also: nearly all actives have a fitted effect of over 45% in size. Put shortly: as §5
Assay [19] in a line: qHTS assay to identify small molecule antagonists of the estrogen related receptor (ERR) signaling pathway from Tox21 library (AID 1224848). Also: nearly all actives have a fitted effect of over 50% in size. Put shortly: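 Luminescent reporter read-out (ONE-Glo) from NTP's ERR cell line after 18 h treatment at 37 C with DMSO-dissolved Tox21 compounds; cells pre-plated 6 h beforehand at 2,000 per well.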
Assay [20] is described as follows: qHTS assay to identify small molecule agonists of H2AX (AID 1224845; active = well fitted activation curve with a large enough effect in the signal ratio in the repeat runs, not every such curve was filed as active; the % refers to the signal ratio). Put shortly:
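Wild-type CHO-K1 cells, plated overnight, exposed 3hr at 37C to 15 concentrations (0.76% DMSO final). Lysed, then HTRF anti-pH2AX (S139) cryptate and anti-H2AX-d2 antibodies, 24 hr room temperature; 665/620 nm emission read.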

Each structure is given as a SMILES string. Unmarked numbers belong to inactive results. Records with an inconclusive call do not appear. Calls of active or inactive are those of the source. Unless noted, calls follow the shape of the dose curve; as a rule, active = well fitted curve in the direction sought with a large enough effect in the repeat runs; inconclusive = weak or mixed curves; inactive = no such curve, though single readings can be large; an effect the other way counts as inactive or inconclusive.
% is scaled to controls: 0 for no effect and ±100 for the full control effect.

`C=Cc1ccccn1`: the Potency result in [1], in [5], in [8], in assay [9] and in assay [15] was “inactive” each time. In addition, the result in assay [2], in [3], in assay [4], in assay [6], in assay [7] and in assay [10] was inactive. Moreover, the result in assay [12], in [13] and in assay [14] was inactive. Moreover, the max response in [11] was -0.127%.

Turning to `O=C(Nc1ccc(Cl)c(Cl)c1)C1CC1`, the Potency result in assay [1], in [16] and in assay [15] was “inactive” each time. Also, the compound was called inactive in [2], in assay [3], in assay [6], in assay [7], in assay [10] and in assay [13]. Moreover, the outcome in assay [14] and in [18] was inactive. Also, the activity change, positive = activation in assay [17] was -22.3% [at 42.5 µM]. Moreover, the values for the Potency in assay [5], in assay [9] and in assay [11] were 9.52 µM (active), 9.52 µM (active) and 8.49 µM (active), respectively.

For `O=C(O)c1cc(Br)c(O)c(Br)c1`, the Potency entry in assay [1], in assay [19], in assay [5], in [8], in [9] and in assay [15] was “inactive” in each case. For the same compound, the result in assay [2], in assay [3], in [4], in [6], in assay [7] and in assay [10] was inactive. In addition, the call in assay [12], in [13], in assay [14] and in [18] was inactive. The activity change, positive = activation in assay [17] was 4.86%. In [11], the max response is -4.67%.

Take `O=C(OCC(COC(=O)c1cccnc1)(COC(=O)c1cccnc1)COC(=O)c1cccnc1)c1cccnc1`: the Potency result in [1], in [16], in assay [5], in assay [8], in [9] and in assay [15] was “inactive” in each case. Moreover, the call in assay [2], in assay [3], in assay [4], in assay [6], in [7] and in [10] was inactive. The outcome in assay [12], in assay [13] and in assay [18] was inactive. In addition, in [11], the max response is 10.7%.

For the compound `Cc1cccc(OCC(O)CNC(C)(C)C)c1C` (stereo not given), the Potency result in assay [1], in assay [16], in [5], in assay [8], in assay [9] and in assay [15] was “inactive” each time. Besides, the compound was called inactive in assay [2], in assay [3], in assay [4], in assay [6], in assay [7] and in [10]. Also, the result in assay [12], in [13], in [14] and in assay [18] was inactive. Moreover, in assay [11], the max response was 0.394%.

For `CNS(=O)(=O)CCc1ccc2[nH]cc(C3CCN(C)CC3)c2c1`, the Potency result in [1], in assay [5], in assay [8], in assay [9] and in assay [15] was “inactive” each time. The compound was classed as inactive in [2], in assay [3], in assay [6], in [7], in assay [10] and in [12]. The call in [13], in assay [14] and in assay [18] was inactive. Moreover, in [11], the max response is -4.37%.

As for `CC(C)N(c1ccccc1)C(C)C`, the Potency result in assay [1], in assay [16], in assay [5], in assay [9] and in assay [15] was “inactive” each time. Further, the call in [2], in [3], in assay [6], in assay [7], in [10] and in [12] was inactive. The outcome in assay [13], in assay [14] and in assay [18] was inactive. Besides, the max response in assay [11] is 4.56%.

With `CC1(C)S[C@@H]2[C@H](N=CN3CCCCCC3)C(=O)N2[C@H]1C(=O)O`, the Potency result in assay [1], in assay [16], in assay [5], in [9] and in assay [15] was “inactive” in each case. Besides, the call in [2], in [3], in [4], in assay [6], in [7] and in assay [10] was inactive. Besides, the result in assay [12], in [13], in assay [14] and in assay [18] was inactive. Also, the max response in assay [11] was 6.57%.

As for `COC(=O)[C@@H]1[C@H]2C[C@H]3c4[nH]c5ccccc5c4CCN3C[C@@H]2CC[C@@H]1O`, the Potency entry in assay [1], in [16], in [19], in [5], in [8] and in assay [9] was “inactive” in each case. For the same compound, the Potency entry in assay [15] was “inactive”. The result in assay [2], in assay [6], in assay [7], in [10], in assay [12] and in assay [13] was inactive. Also, the outcome in assay [14] and in assay [18] was inactive. Besides, in [17], the activity change, positive = activation is 33.5% [at 42.5 µM] (active). Moreover, the max response in assay [11] is -22.3%.

As to `O=C(O)Cc1ccc(Cl)cc1Cl`, the Potency result in assay [1], in assay [16], in [5], in [8] and in assay [9] was “inactive” in each case. Further, the compound was classed as inactive in assay [2], in assay [3], in [4], in assay [6], in assay [12] and in assay [14]. Also, the max response in assay [11] is -0.186%.

With `O=Cc1ccc(Cl)c(Cl)c1`, the Potency entry in assay [1], in assay [16], in assay [8] and in assay [15] was “inactive” throughout. Moreover, the call in assay [2], in assay [3], in assay [4], in [6], in assay [7] and in assay [10] was inactive. The call in assay [12], in assay [13], in assay [14] and in assay [18] was inactive.

In the case of `CN(C)C(=O)CNC(=O)Cc1ccccc1`, the Potency result in [1], in assay [16], in [5], in assay [8], in assay [9] and in assay [15] was “inactive” each time. For the same compound, the compound was called inactive in assay [2], in assay [3], in assay [4], in assay [6], in assay [7] and in assay [10]. Further, the outcome in assay [12], in assay [13], in assay [14] and in assay [18] was inactive. For the same compound, the max response in assay [11] was 4.97%.

For the compound `CC(C)CC(=O)O`, the Potency entry in assay [1], in assay [16], in assay [19], in assay [5], in assay [8] and in [9] was “inactive” each time. Besides, the Potency entry in [15] is “inactive”. In addition, the compound was called inactive in assay [20], in assay [3], in [4], in [6], in assay [7] and in assay [10]. The result in assay [12], in assay [13], in assay [14] and in assay [18] was inactive. Also, the activity change, positive = activation in assay [17] was 4.14%. Also, the max response in [11] is 6.56%.

As to `O=C1c2ccccc2C(=O)C1c1ccccc1`, the Potency entry in [1], in assay [16], in assay [5], in assay [8], in assay [9] and in [15] was “inactive” throughout. Further, the result in assay [2], in assay [4], in assay [6], in [7], in assay [10] and in assay [12] was inactive. Moreover, the call in assay [13] and in assay [14] was inactive. The max response in assay [11] was 3.3%.

As to `CCCN1C[C@H](CSC)C[C@@H]2c3cccc4[nH]cc(c34)C[C@H]21`, the Potency entry in assay [1], in [5], in assay [8], in assay [9] and in [15] was “inactive” in each case. Moreover, the compound was called inactive in assay [2], in assay [4], in [6], in assay [7], in assay [10] and in [12]. The call in assay [13] and in assay [14] was inactive. Further, the max response in assay [11] was -0.0801%.
